A selection: hits, their analogues and other compounds. The true share with any hit is near 1.2%.
RAD54 branch: inhibitors of human RAD54 branch migration; Q92698; RAD54 Holliday junction branch migration, FAM/BHQ fluorescence; inhibition, % at 10.4 µM; hit rate 0.14% among 360,000; AID 602329;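 active = mean normalized replicate activity at least 40 and at least half of replicates scoring 40 or more; inconclusive = only one of the two criteria met; inactive = mean below 40 and under half of replicates reaching 40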;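 note: 0% = median of neutral control wells and 100% = median of positive control wells; inhibitors cause a drop in the FAM fluorescence signal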
Target sequence (Q92698 whole entry, looked up): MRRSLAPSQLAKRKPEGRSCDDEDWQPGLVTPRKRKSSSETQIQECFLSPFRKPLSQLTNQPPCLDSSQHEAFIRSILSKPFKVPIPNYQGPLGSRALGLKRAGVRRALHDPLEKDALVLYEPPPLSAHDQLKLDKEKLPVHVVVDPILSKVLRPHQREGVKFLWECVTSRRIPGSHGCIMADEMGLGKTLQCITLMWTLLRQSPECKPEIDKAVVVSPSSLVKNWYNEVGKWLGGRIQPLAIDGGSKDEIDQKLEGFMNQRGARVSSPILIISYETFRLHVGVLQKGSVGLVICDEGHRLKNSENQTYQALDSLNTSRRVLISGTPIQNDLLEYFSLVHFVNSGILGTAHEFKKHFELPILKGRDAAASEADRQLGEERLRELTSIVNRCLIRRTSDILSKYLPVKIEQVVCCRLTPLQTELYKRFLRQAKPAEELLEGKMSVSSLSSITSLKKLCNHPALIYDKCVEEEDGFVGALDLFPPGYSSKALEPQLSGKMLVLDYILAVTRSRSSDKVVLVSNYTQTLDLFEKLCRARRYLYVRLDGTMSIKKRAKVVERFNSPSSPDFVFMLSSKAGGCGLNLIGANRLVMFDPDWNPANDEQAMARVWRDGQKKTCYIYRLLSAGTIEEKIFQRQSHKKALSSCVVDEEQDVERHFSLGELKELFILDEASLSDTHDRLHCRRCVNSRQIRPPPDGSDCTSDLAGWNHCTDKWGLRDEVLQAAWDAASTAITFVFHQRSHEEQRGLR
AF4-AF9 inh: MLL-AF4/AF9 protein interaction inhibition. hit rate 0.47% among 350,000. AlphaScreen, biotin-AF4 peptide binding to FLAG-AF9. inhibition, % at 10 µM;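 active = every replicate reaching a set inhibition limit, whatever the replicate mean, cut at about 25% in these data; inconclusive = mean inhibition reaches that limit but some replicates miss it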;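 note: 0% = plate neutral control median and 100% = total signal loss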
CASP6 VEID inh: inhibitors of human caspase-6; hit rate 0.53% among 350,000; purified caspase-6, Z-VEID-R110 cleavage fluorescence; inhibition, % at 12.5 µM; P55212;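 active = mean inhibition across replicates at least about 35%, with every replicate also reaching that limit, limit read from the data; inconclusive = only one of the two criteria met; inactive = neither criterion met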;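 note: 0% = median of neutral control wells and 100% = no fluorescence left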
N-glyco inh: blocks N-linked glycosylation in D54 reporter cells; reporter increase, % at 12.5 µM; AID 588692; D54 ERlucT glycosylation luciferase reporter, 24 h; percent of 100 nM tunicamycin response; hit rate 0.23% among 360,000;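 active = mean luciferase reporter signal, scaled so untreated is 0 and the glycosylation-blocking control 100, at or above a set limit in every replicate; inconclusive = mean reaches the limit but not every replicate does; inactive = mean below the limit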;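 note: luciferase carries N-glycosylation sites so blocking glycosylation raises the light; 0% = median of neutral control wells and 100% = median of 100 nM tunicamycin wells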
RAD52 inh: blocks human RAD52 DNA annealing; P43351; inhibition, % at 18.7 µM; recombinant RAD52 DNA annealing, FRET fluorescence; AID 651710; hit rate 0.46% among 360,000;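 active = every replicate showing at least 50% inhibition; inconclusive = mean inhibition at least 50% but not in every replicate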
Alpha interfer: counter-screen: AlphaScreen signal interference. shares compounds with AF4-AF9 inh. signal luminescence. AC50, µM (doses to about 12 µM), for inactives: at the top dose activity change, negative = inhibition. hit rate 45% among 530. AID 720494; cut-off not given, nearly all actives have AC50 up to about 14 µM
* = called active by the depositor; i = inactive; u = inconclusive; x = not tested or not shown; ! = not active in a repeat.

SMILES | RAD54 branch | AF4-AF9 inh | CASP6 VEID inh | N-glyco inh | RAD52 inh | Alpha interfer
COC(=O)C1=C(C)NC(C)=C(C(=O)OCC(C)C)C1c1ccccc1[N+](=O)[O-] (centres undefined) | 4 | 38* | 3 | -3 | -17 | 11µM*
C[C@@H]1CN([C@@H](C)CO)C(=O)c2cc(NC(=O)Nc3ccc4c(c3)OCO4)ccc2O[C@H]1CN(C)S(C)(=O)=O | 0 | -1 | -1 | x | -1 | x
O=C(NCC[C@@H]1CC[C@H](NC(=O)c2cnccn2)[C@@H](CO)O1)Nc1ccc(F)cc1 | -9 | 13 | 0 | x | 17 | x
CO[C@H]1CN(C)C(=O)c2cc(NC(C)=O)ccc2OC[C@@H](C)N(C(=O)Cc2cccnc2)C[C@H]1C | 6 | 3 | -4 | x | -20 | x
C/C(=N\NC(=O)c1cnccn1)c1ccc([N+](=O)[O-])cc1 | x | -1 | 0 | 3 | -16 | x
COC1=C(Nc2ccccc2OC)C(=O)c2ccccc2C1=O | -3 | 50* | 1 | 6 | -9 | 7.9µM*
Cc1ccc(N2CCOCC2)c2c1C(=O)c1ccccc1C2=O | x | 64* | 3 | 3 | 20 | 10µM*
Cc1ccn2c(Nc3ccc4c(c3)OCO4)c(-c3ccccn3)nc2c1 | -3 | 32* | -2 | -2 | -95 | 9.3µM*
CC(C)NC(=O)Nc1ccc2c(c1)C(=O)N([C@@H](C)CO)C[C@H](C)[C@@H](CN(C)S(=O)(=O)c1ccccc1)OCCCC[C@@H](C)O2 | -20 | 0 | 1 | x | 0 | x
Oc1c(C(c2ccc(Cl)cc2)N2CCCC2)cc(Cl)c2cccnc12 (centres undefined) | x | 56* | -4 | 21 | -20 | -44%
CO[C@H]1CN(C)C(=O)c2cc(NC(C)=O)ccc2OC[C@@H](C)N(Cc2ccccc2C(=O)O)C[C@H]1C | 17 | -3 | 0 | x | 15 | x
O=C(NC1CCCCC1)C(c1cccs1)N(CCCN1CCOCC1)C(=O)c1ccc(-c2ccccc2)[nH]1 (centres undefined) | x | 31* | -16 | -6 | -17 | -17%
CN(C)c1ccc(NC2=C(Cl)C(=O)c3ccccc3C2=O)cc1 | 6 | 64* | 4 | -18 | 0 | 1.9µM*
CCCC(=O)NC(c1ccc(OC)cc1)c1ccc2cccnc2c1O (centres undefined) | x | 29* | 2 | -10 | -18 | 2.6µM*
c1ccc2c(c1)nc(Nc1ccc(N3CCCCC3)cc1)c1nncn12 | x | 36* | 0 | -4 | 0 | -16%
CC(=O)NN1C(=O)/C(=C/c2ccc(Br)o2)SC1=S | -20 | x | x | -1 | x | x
O=C(NN1C(=O)/C(=C/c2ccc(O)c(O)c2)SC1=S)c1ccccc1 | -18 | u | 45* | -2 | i | -24%
CSc1nnc2c3cc(F)ccc3n(Cc3ccccc3)c2n1 | -1 | x | x | -4 | x | x
COCC(=O)Nc1ccc2c(c1)[C@@H]1C[C@@H](CC(=O)NCc3ccc(Cl)cc3)O[C@@H](CO)[C@@H]1O2 | 0 | x | x | x | x | x
CN1CCN(C(c2ccccn2)c2cc(Cl)c3cccnc3c2O)CC1 (centres undefined) | x | 39* | -10 | 10 | -19 | -7%
CCN1CCN(c2cc(C)c3cc(NC(=O)c4ccc(C)c(C)c4)ccc3n2)CC1 | 26 | 8 | -19 | -11 | 1 | x
CN(CCc1ccccc1)C(=O)c1ccc(NC(=O)Cc2ccc(NC(=O)C3CCN(C(=O)C4CCCCC4)CC3)cc2)cc1 | -17 | 27* | 0 | -1 | -23 | 2%
COc1ccccc1C(CCNCc1ccc(N(C)C)cc1)c1ccc(OC(C)C)cc1 (centres undefined) | -15 | 74* | 5 | -12 | -17 | 2.9µM*
CN(C)c1ccc(C(CNC(=O)c2ccccc2)c2c[nH]c3ccccc23)cc1 (centres undefined) | x | 29* | 0 | -2 | 2 | -27%
O=C(COC(=O)c1ccc([N+](=O)[O-])o1)NCCc1ccccc1 | 3 | -1 | 29 | -1 | -7 | x
SMILES | RAD54 branch | AF4-AF9 inh | CASP6 VEID inh | N-glyco inh | RAD52 inh | Alpha interfer
COC(=O)C1=C[C@@H](C(=O)OC)[C@@H]2C3=C(C(=O)C2(C)C)[C@H](c2ccccc2)[C@@H]2C(=O)N(C)C(=O)[C@@H]2[C@@H]3C1 | 3 | u | -2 | 0 | -21 | 16%
O=C1c2ccccc2NC(c2cccc([N+](=O)[O-])c2)N1O (centres undefined) | 2 | 28* | -2 | -3 | -20 | 11µM*
CCN(CC)CCNC(=O)c1ccc(NC(=O)c2cccc(S(=O)(=O)N3c4ccccc4CC3C)c2)cc1 (centres undefined) | 10 | 31* | -182 | -10 | 41 | -4%
C[C@@H]1CN([C@@H](C)CO)C(=O)Cc2cc(NS(=O)(=O)c3ccc(Cl)cc3)ccc2O[C@@H]1CN(C)S(=O)(=O)c1ccc(F)cc1 | -1 | 1 | 3 | x | 2 | x
COCC(=O)Nc1ccc2c(c1)C(=O)N(C)[C@@H]1CC[C@@H](CC(=O)O)O[C@H]1CO2 | 2 | x | x | x | x | x
C[C@H]1CN([C@@H](C)CO)C(=O)c2cccc(NC(=O)NC3CCCCC3)c2O[C@@H]1CN(C)S(=O)(=O)c1cn(C)cn1 | 5 | -9 | 3 | x | 6 | x
CCCC#Cc1cnc2c(c1)C(=O)N([C@@H](C)CO)C[C@H](C)[C@@H](CN(C)Cc1ccncc1)O2 | -4 | -12 | -2 | x | 1 | x
C[C@@H]1CN([C@@H](C)CO)C(=O)c2cc(NC(=O)c3ccncc3)ccc2O[C@@H](C)CCCCO[C@@H]1CN(C)C(=O)Nc1ccc(C(F)(F)F)cc1 | x | -3 | 1 | x | -15 | x
C[C@@H]1CN([C@@H](C)CO)C(=O)Cc2cc(NC(=O)Cc3ccccc3)ccc2O[C@H]1CN(C)C | -13 | 0 | -6 | x | -1 | x
Oc1c(C(c2ccccc2Cl)N2CCCC2)ccc2cccnc12 (centres undefined) | x | 91* | -5 | -9 | -30 | 2.1µM*
COC(=O)c1c(NC(=O)CN2C(=O)NC3(CCC(C)CC3)C2=O)sc2c1CCC2 (centres undefined) | 3 | 1 | -4 | 17 | -18 | x
CN(C)c1ccnc2c[cH-]cc12.[Fe].c1ccc(-[c-]2[c-](-c3ccccc3)[c-](-c3ccccc3)[c-](-c3ccccc3)[c-]2-c2ccccc2)cc1 (centres undefined) | 0 | 29*! | -1 | -2 | -20 | -13%
COc1ccc2c3c(n(C)c2c1)[C@H](CO)N(S(C)(=O)=O)CC31CCN(CC2CC2)CC1 | x | -3 | -2 | x | 24 | x
CN1CCN(C(c2ccc(C(F)(F)F)cc2)c2ccc3cccnc3c2O)CC1 (centres undefined) | x | 85* | -27 | x | 13 | 2.4µM*
CC(C)(c1ccccc1)c1ccc(OCC(O)CNC2CCN(Cc3ccccc3)CC2)cc1 (centres undefined) | 11 | 31* | 4 | -5 | 41 | -29%
O=C(NC1CCCCC1)C(c1cccnc1)N(C(=O)CCl)c1cccc(Cl)c1 (centres undefined) | 10 | 39* | 5 | 16 | 46 | -21%
C[C@H]1CN([C@@H](C)CO)C(=O)c2cc(NC(=O)Nc3ccc(C(F)(F)F)cc3)ccc2O[C@H]1CN(C)Cc1ccncc1 | 3 | 2 | -1 | x | 6 | x
COc1cc(O)c(C(CCN2CCCCC2)c2ccc(N(C)C)cc2)c(OC)c1 (centres undefined) | -5 | 33* | -5 | -3 | 3 | 12µM*
CO/N=C/c1ccc(Oc2ccc([N+](=O)[O-])cc2[N+](=O)[O-])c(OC)c1 | x | x | x | 8 | x | x
O=C(CNCc1cccs1)Nc1ccc(N2CCCCCC2)cc1 | x | 42* | 2 | 1 | -3 | 13µM*
